Most compounds without a hit are left out; they make up all but 2.4% or so of the library.
TLR4-MyD88 BLA – inhibitors of human TLR4-MyD88 binding; inhibition, % at 8.4 µM; HeLa CL3-4 TLR4/MyD88 BLA complementation, FRET ratio; AID 861; 200,000 compounds, 0.18% hits; in the data active means inhibition above about 25%;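 further: 0% = vehicle and 100% = reference inhibitor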
NOD2 RIPK2 PPI – NOD2-RIPK2 protein interaction inhibition. O43353. CHO BLA complementation NOD2-RIPK2, CCF4 ratio. inhibition, % at 4.98 µM. 360,000 compounds, 0.38% hits. AID 624267; in the data active means inhibition above about 21%;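 further: 0% = vehicle only and 100% = reference blocker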
ABHD5-PLIN5 inh – inhibitors of human ABHD5-perilipin-5 interaction | Q00G26+Q8WTS1 | Split G. princeps luciferase complementation, luminescence, 4 h | inhibition, % at 4 µM | 360,000 compounds, 0.78% hits;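 active means inhibition above the mean inhibition across every tested compound plus 3 SD, cut at about 22% in these data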;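 further: 0% = DMSO only wells and the 100% control is not disclosed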
CRFR2-BP antag – CRF-BP/CRF-R2 complex antagonism; 350,000 compounds, 0.59% hits; HEK293 CRF-R2/CRF-BP, CRF-induced calcium fluorescence; AID 588475; inhibition, % at 11.8 µM;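 active means inhibition of the ligand-induced calcium signal above about 50% at the single tested concentration, limit read from the data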
m5-HT2A agonist – agonists of mouse serotonin 5-HT2A receptor (HTR2A); P35363; CHO-K1 mHTR2A beta-arrestin complementation, luminescence; percent of 30 µM serotonin response; activation, % at 7.6 µM; 360,000 compounds, 0.66% hits; AID 624169;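 active means activation above a run cutoff, the mean activation of all tested compounds plus 3 SD, cut at about 14% in these data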;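 further: 0% = plate median of compound wells and 100% = 30 µM serotonin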
TLR9-MyD88 block – blocks human TLR9 binding to MyD88. Q9NR96+Q99836. CHO BLA complementation TLR9-MyD88, CCF4 FRET ratio. inhibition, % at 4.98 µM. 340,000 compounds, 0.21% hits. AID 504734;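 active means inhibition above the mean over all tested compounds plus 3 SD, cut at about 21% in these data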;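 further: 0% = DMSO only wells and 100% = clavulanate BLA inhibitor control wells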
Numbers without * were called inactive; / = no result given; ! = a repeat was not active.

SMILES	TLR4-MyD88 BLA	NOD2 RIPK2 PPI	ABHD5-PLIN5 inh	CRFR2-BP antag	m5-HT2A agonist	TLR9-MyD88 block
COC(=O)C1=C(C)N(Cc2ccccc2)C(=S)N[C@H]1c1cccc(F)c1	/	-19	9	55*	1	-9
COc1ccc(C2=NN(C)C(=NCc3ccccc3)SC2)cc1	-1	-79	-14	62*	-4	2
Nc1nc(CN2CCc3ccccc3C2)nc(Nc2ccccc2)n1	-3	-4	9	74*	-4	10
O=C(NCCN1CCN(c2ccccc2)CC1)C1CCCN(S(=O)(=O)c2cnc[nH]2)C1 (stereo not drawn)	1	1	4	1	30*	-5
Cc1ccc(NCC(=O)N/N=C\c2ccc([N+](=O)[O-])o2)cc1	-7	-14	3	11	3	-3
CCCCNc1c(-c2ccc(SC(C)CC)cc2)nc2cnccn12 (stereo not drawn)	/	69*	-7	-14	8	54*
O=NN(CCCl)C(=O)NCC1=C[N+](=O)CC=C1	/	-6	2	/	1	/
O=C(c1ccc(Br)cc1)c1cc(-c2ccccn2)c(N2CCOCC2)s1	12	3	5	14	2	12
N#CC1=C(N)OC2=C(CC/C2=C\c2ccccc2)C1c1ccccc1 (stereo not drawn)	13	6	1	-349	-1	7
CC(/C=C/c1ccco1)=N\NC(=O)c1cccc(Cl)c1	-8	4	3	-2	-3	16
NC(=O)c1cccc(-c2ccnc3c2CC(C(=O)Nc2ccc(Cl)cc2)O3)c1 (stereo not drawn)	/	11	4	/	-1	/
CN(CCO)S(=O)(=O)c1ccc2c(c1)C(=NNC(N)=O)c1cc(S(=O)(=O)N(C)CCO)ccc1-2	/	-19	11	85*	-4	-6
CCOC(=O)N1CCN(S(=O)(=O)c2ccc(C)c(C)c2C)CC1	0	-2	-15	94*	0	-7
O=C(/C=C/c1ccc([N+](=O)[O-])cc1)/C=C/c1ccco1	/	1	63*	/	4	8
O=C(NCC1CCCO1)c1onc(CSc2cccc3ccccc23)c1C(=O)O (stereo not drawn)	-1	-6	2	50*	7	0
COCCN1C(=O)CCC1(C)c1nnnn1Cc1ccccc1 (stereo not drawn)	/	-3	5	/	-3	/
CCCCN1C(=O)C(CC(=O)NC(c2ccccc2)c2ccccc2)CC(C(=O)N2CCCCCC2)=C1C (stereo not drawn)	/	-8	-2	/	0	/
Cc1ccc(-c2nc(=S)c3c(n2Cc2ccco2)CC(C)(C)OC3)cc1	-8	4	55*	-33	0	1
Cc1ccc2cc(C)c(SCC(=O)NCc3ccco3)nc2c1	0	-7	1	-8	-2	1
COc1ccc2[nH]c(C)c(CCNC(=S)Nc3cccc(C)c3C)c2c1	-1	-1	-5	-20	0	-8
CC(C)(C)S(=O)N1Cc2cc(C(=O)N3CCc4ccccc4C3)nc(-c3cccc(-c4cccnc4)c3)c2[C@@H]1CCO (stereo partly drawn)	/	-7	-3	/	-3	/
Cc1ccc(-c2n[nH]c(=S)n2/N=C/c2cccn2C)cc1	-4	-4	-1	52*	1	-7
CCc1nc2ccc(C(=O)NCCN(C)C)cn2c1N(CC)CCOC	/	-1	0	/	-2	/
CCNC(=S)Nc1cc(OC)c(NC(=O)c2ccco2)cc1OC	5	-4	1	73*	-3	4
CCOC(=O)c1c(C)[nH]c(C)c1C(=O)COC(=O)/C=C/c1ccc(Cl)cc1	9	-2	-6	129*	-5	-8
SMILES	TLR4-MyD88 BLA	NOD2 RIPK2 PPI	ABHD5-PLIN5 inh	CRFR2-BP antag	m5-HT2A agonist	TLR9-MyD88 block
Cc1ccc(C2=NN(C(=O)c3cccs3)C(c3ccccc3O)C2)cc1 (stereo not drawn)	-2	-1	1	75*	-1	7
O=C(C=Cc1ccco1)c1ccco1	/	-8	16	10	-2	0
CCc1nc2c(OCC(=O)N3CCOCC3)cccn2c1N(C)C(=O)COc1ccccc1	/	2	-4	/	-4	/
CN(CC1CCOCC1)C(=O)CC1C(=O)NCCN1Cc1ccc(Cl)c(F)c1 (stereo not drawn)	/	-10	1	79*	-6	9
COc1ccc(-c2cc(CNc3nc(NC(C)C)nc4cc(-c5ccccc5)sc34)on2)cc1	/	-15	7	/	-6	/
O=C(NCc1ccco1)c1[nH]c(C(F)(F)F)nc1-c1ccccc1	/	3	0	/	2	/
Nc1cc(C(=O)OCC(=O)NCCC2=CCCCC2)ccc1Cl	/	4	3	10	-5	-4
COC(=O)c1cc(C#N)c(NCc2ccccc2)nc1C	-11	-1	7	54*	3	2
CCc1sc(C(=O)NCCc2ccc(S(N)(=O)=O)cc2)cc1Br	-2	1	2	61*	-7	-1
Cc1ccc(CSCC(=O)Nc2cc(S(=O)(=O)N3CCOCC3)ccc2OC(C)C)cc1	/	-16	-5	64*	3	-1
COC(=O)[C@@]12C[C@@H](CC(=O)NCC3CCCCC3)C(=O)N(Cc3ccc4c(c3)OCO4)C1=CCC(C)(C)C2	/	0	-5	/	-3	/
Cc1nn(-c2cccc(Cl)c2)c2nc(C(F)(F)F)[nH]c(=O)c12	-19	2	-2	86*	7	9
CC(C)c1ccc(NC(=S)NN2CCOCC2)cc1	-3	-13	-1	50*	-4	0
CCCNC(=O)C1(C)CCCN(C(=O)COc2ccc(Cl)cc2Cl)C1 (stereo not drawn)	/	-5	9	/	3	/
Cc1cccc(C)c1NC(=O)C(c1ccc(C(F)(F)F)cc1)n1c(=O)c(-c2ccccc2)nc2ccccc21 (stereo not drawn)	/	-16	-15	/	4	/
COc1cc2c(cc1OC)-c1cc(OCc3ccccc3Cl)nc(=O)n1CC2	-9	-5	5	38	19*	7
COc1ccc(OC(=O)c2ccc(Cl)cc2)c(C(C)=O)c1	0	0	3	52*	3	-1
CN1CCN(c2ccc(Cl)cc2NC(=O)/C=C/c2cccc(F)c2)CC1	5	2	22*	-72	-4	-1
Cc1cccc(C)c1NC(=O)C(c1ccccc1OC(F)(F)F)N1CCN(C/C=C/c2ccccc2)CC1 (stereo not drawn)	/	-6	1	/	-3	/
